CDC25B CDK2 inh: human CDC25B-CDK2/CyclinA binding inhibition; 94,000 tested, 0.72% active; z-score (concentration not given with the values); AID 1259370; P30305+P24941; HTRF CDC25B-CDK2/CyclinA binding, anti-His/anti-Flag; active compounds read high; in the data active = z-score above about 3.2
HIV TAR-Tat: HIV-1 TAR-Tat binding disruption | HIV-1 TAR RNA, Tat peptide displacement FRET; active compounds read high | z-score (concentration not given with the values) | 100,000 tested, 0.6% active | AID 1259389; active = z-score of 3 or more in at least 2 runs
The depositor's hits bear a star. A selection: hits, their analogues and other compounds. The true share with any hit is near 0.86%.

Results for Cc1ccc(-c2nnn3c2nc(NCc2ccco2)c2ccccc23)cc1 ?
CDC25B CDK2 inh: -1.99; HIV TAR-Tat: 1.18

What do the screens show for `CN1CCN(c2cc(Nc3ccc4c(c3)OCO4)c3c4c(onc24)-c2ccccc2C3=O)CC1`?
CDC25B CDK2 inh: 10.4*; HIV TAR-Tat: -7.01

What do the screens show for `O=C(Nc1ccc(Br)cc1)N1CCSc2ncccc21`?
HIV TAR-Tat: 0.44

Results for CC(C)c1ccc([C@@H]2Nc3ccc(C(=O)O)cc3[C@@H]3C=CC[C@@H]32)cc1 ?
CDC25B CDK2 inh: -0.19

What do the screens show for `CC1(C)CC(=O)C2=C(C1)Nc1cc3c(cc1C2c1ccc(Br)cc1)OCCO3` (stereo not drawn)?
CDC25B CDK2 inh: -2.12

What do the screens show for `CCc1ccc(CN2CCC(N3CCOCC3)CC2)cc1`?
CDC25B CDK2 inh: -1.11

How did CC(C)=CC[C@@H](OC(=O)C=C(C)C)C1=CC(=O)c2c(O)ccc(O)c2C1=O do in these assays?
HIV TAR-Tat: 22.8*

What do the screens show for `CC(C)(C)N[C@H]1CS(=O)(=O)C[C@@H]1S(=O)(=O)c1ccccc1`?
CDC25B CDK2 inh: -0.12; HIV TAR-Tat: 18.9*

How did CCN1CCN(c2cc(NCCO)c3c4c(onc24)-c2ccccc2C3=O)CC1 do in these assays?
CDC25B CDK2 inh: 1.11; HIV TAR-Tat: 15.3*

How did O=C(Nc1ccc2c(c1)nc1n2CCN(C2CCCCC2)C1)NC1CCCCC1 do in these assays?
CDC25B CDK2 inh: -1.29; HIV TAR-Tat: -2.97

Results for CCc1nn(CC(=O)N2CCN(C3CCCCC3)CC2)c(=O)c2cc3sccc3n12 ?
CDC25B CDK2 inh: -0.38; HIV TAR-Tat: -0.14

Results for CCCN1CCN(c2cc(NCC)c3c4c(onc24)-c2ccccc2C3=O)CC1 ?
CDC25B CDK2 inh: -1.8; HIV TAR-Tat: -0.63

How did Cn1c(=O)n(Cc2ccccc2Cl)c(=O)c2c1nc1n2CCN1Cc1ccco1 do in these assays?
CDC25B CDK2 inh: -1.8

What do the screens show for `CCS(=O)(=O)N1CCC2(CC1)OC(=O)C(C)=C2C(=O)N1CCN(c2ccc(F)cc2)CC1`?
HIV TAR-Tat: -0.12

What do the screens show for `S=C(Nc1ccc2nc3c4ccccc4c4ccccc4c3nc2c1)N1CCOCC1`?
CDC25B CDK2 inh: -0.55

What do the screens show for `Cc1noc(C)c1CCNC(=O)CN1CCSc2ccccc21`?
HIV TAR-Tat: 0.68

How did Cc1c(C(=O)O)sc2ncnc(Nc3ccc(F)c(Cl)c3)c12 do in these assays?
HIV TAR-Tat: 20.2*

How did COc1ccc(-c2cc3nc(C)cc(NCC(C)C)n3n2)cc1OC do in these assays?
CDC25B CDK2 inh: -0.86; HIV TAR-Tat: 2.6

What do the screens show for `O=S(=O)(c1cccc(S(=O)(=O)N2CCN(c3ncccn3)CC2)c1)N1CCCCC1`?
CDC25B CDK2 inh: -0.46; HIV TAR-Tat: 0.01

What do the screens show for `N#CC1=C2SCN(Cc3ccco3)CN2C(=O)CC1c1cccc(OCc2ccccc2)c1` (stereo not drawn)?
CDC25B CDK2 inh: 3.42*; HIV TAR-Tat: -1.2

How did CCn1nc(-n2cnnc2)c(NS(=O)(=O)c2cccc3nsnc23)c1C do in these assays?
CDC25B CDK2 inh: 0.24; HIV TAR-Tat: 0.69

How did O=C1CC(c2ccc(Cl)cc2)CC2=C1C(c1cccc(O)c1)Nc1ccccc1N2 (stereo not drawn) do in these assays?
CDC25B CDK2 inh: 2.11

What do the screens show for `COc1cccc(C2CC(=O)N3CN(c4ccc(OC)c(OC)c4)CSC3=C2C#N)c1` (stereo not drawn)?
CDC25B CDK2 inh: 7.51*; HIV TAR-Tat: -1.75

What do the screens show for `Cc1ccc2c(c1)C1C=CCC1C(C(=O)O)N2` (stereo not drawn)?
CDC25B CDK2 inh: -1.05; HIV TAR-Tat: 5.23

What do the screens show for `Cn1c2c(c(=O)[nH]c1=O)C(c1ccc([N+](=O)[O-])o1)C1=C(N2)c2ccccc2C1=O` (stereo not drawn)?
CDC25B CDK2 inh: 0.36; HIV TAR-Tat: 3.6*

How did CCc1ccc(S(=O)(=O)c2nnn3c2nc(NCCCOC(C)C)c2sccc23)cc1 do in these assays?
HIV TAR-Tat: 0.63

What do the screens show for `COC(=O)CSCC(=O)N1N=C(c2cccs2)CC1c1ccc(C)cc1` (stereo not drawn)?
CDC25B CDK2 inh: 0.42

Results for c1coc(C2Oc3ccccc3C3CC(c4cccs4)=NN32)c1 (stereo not drawn) ?
CDC25B CDK2 inh: -1.52

How did O=C1CCSc2c1cccc2C(=O)N1CCOCC1 do in these assays?
HIV TAR-Tat: 1.3

What do the screens show for `COC(=O)CN1C(=O)CSc2ccc(S(=O)(=O)NCc3ccco3)cc21`?
HIV TAR-Tat: -0.32

Results for Cc1ccc(N(C)S(=O)(=O)c2c(C)nc3sc(C)cn3c2=O)cc1 ?
HIV TAR-Tat: 1.38

How did COc1ccc(C2CC(=O)N3CN(CCC(C)C)CSC3=C2C#N)cc1OC (stereo not drawn) do in these assays?
CDC25B CDK2 inh: 4.73*; HIV TAR-Tat: 0.22

How did Cc1ccc(S(=O)(=O)Nc2cc(Cl)c(O)c3ncccc23)cc1 do in these assays?
CDC25B CDK2 inh: 13.6*; HIV TAR-Tat: 1.5

How did O=C1C[C@@H](c2ccc(O)cc2)Oc2cc(O)cc(O)c21 do in these assays?
HIV TAR-Tat: 2.87

What do the screens show for `Nc1c(-c2nc(-c3ccccc3)cs2)c2ccccn2c1C(=O)c1cccs1`?
CDC25B CDK2 inh: 24.6*; HIV TAR-Tat: 0.36

What do the screens show for `O=C1Nc2ccc(S(=O)(=O)NCc3ccccc3)cc2C1=O`?
HIV TAR-Tat: 6.2*

Results for COC(=O)NC1c2ccccc2Oc2ccccc21 ?
CDC25B CDK2 inh: -0.47; HIV TAR-Tat: 0.32

What do the screens show for `COc1ccccc1-c1noc2ncnc(NCc3ccccc3)c12`?
HIV TAR-Tat: 2.03

What do the screens show for `O=C(Nc1ccc2oc(-c3ccc(F)cc3)nc2c1)c1ccc([N+](=O)[O-])o1`?
CDC25B CDK2 inh: 0.59; HIV TAR-Tat: 2.36

How did CC(=O)NCCNC(=O)c1ccc(NC2=NC3CS(=O)(=O)CC3S2)cc1 (stereo not drawn) do in these assays?
HIV TAR-Tat: 11.2*

Results for O=C(CSc1nc2c(c(=O)[nH]1)CCCC2)Nc1ccccc1F ?
CDC25B CDK2 inh: -1.64; HIV TAR-Tat: 14.6*

Results for Cc1cc(=O)oc2cc(O)cc(O)c12 ?
HIV TAR-Tat: 1.17

What do the screens show for `CNCCCCc1cnc(C)c2[nH]c3ccccc3c12`?
HIV TAR-Tat: 5.02*

Results for O=C(O)Cn1ncc2c1-c1ccoc1CC2 ?
CDC25B CDK2 inh: 11.3*; HIV TAR-Tat: 0.9

What do the screens show for `CC(C)(C)n1cnc2cc(NCc3ccco3)ccc21`?
CDC25B CDK2 inh: 0.72; HIV TAR-Tat: 1.44

What do the screens show for `CCOc1ccc(N(Cc2cccc(C)c2)C2=NC3CS(=O)(=O)CC3S2)cc1` (stereo not drawn)?
CDC25B CDK2 inh: -2.59; HIV TAR-Tat: 0.6

What do the screens show for `Cc1cc(C(=O)C(=O)Nc2nnc(-c3ccco3)s2)c(C)n1-c1ccccc1Cl`?
CDC25B CDK2 inh: -1.15; HIV TAR-Tat: 33.1*

How did CCc1cc2c(=O)oc(-c3ccccc3)nc2s1 do in these assays?
CDC25B CDK2 inh: -0.8; HIV TAR-Tat: 0.63

How did CC1CCN(c2cc(NC(C)C)c3c4c(onc24)-c2ccccc2C3=O)CC1 do in these assays?
CDC25B CDK2 inh: -0.91; HIV TAR-Tat: 2.26

What do the screens show for `O=c1[nH]c(SCc2c(F)cccc2Cl)nc2c1CCC2`?
CDC25B CDK2 inh: -1.86; HIV TAR-Tat: 8.61*

What do the screens show for `COc1cccc(C2CC(=O)N3CN(c4ccccc4)CSC3=C2C#N)c1` (stereo not drawn)?
CDC25B CDK2 inh: 0.82; HIV TAR-Tat: -1.48

What do the screens show for `COc1cccc(C2CC(=O)N3CN(C4CCCCC4)CSC3=C2C#N)c1OC` (stereo not drawn)?
CDC25B CDK2 inh: 6.17*; HIV TAR-Tat: -0.67

Results for Clc1cc2c(c3ncccc13)OCN(CCc1ccccc1)C2 ?
CDC25B CDK2 inh: -3.53

What do the screens show for `CCOc1cc(C2CC(=O)N3CN(c4ccc(CC)cc4)CSC3=C2C#N)ccc1O` (stereo not drawn)?
CDC25B CDK2 inh: 1.17; HIV TAR-Tat: 23.7*

What do the screens show for `O=C(O)C1Nc2c(O)cccc2C2C=CCC12` (stereo not drawn)?
CDC25B CDK2 inh: 3.8

How did O=C(c1cc(S(=O)(=O)N2CCCCC2)c[nH]1)N1CCCc2ccccc21 do in these assays?
HIV TAR-Tat: 2.44
